ARNT TACC3 PPI: ARNT/TACC3 interaction disruption. AID 623870. Q9Y6A5. inhibition, % at 9.99 µM. 390,000 tested, 0.66% active. AlphaScreen His-ARNT PAS-B/GST-TACC3 binding, luminescence; TACC3 fragment carries E629A point mutation;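 active = mean inhibition of replicates at least 50% and at least half of replicates each reaching 50%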;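 note: 0% = complete ARNT plus TACC3 wells and 100% = ARNT alone without TACC3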
Neddyl block: cullin neddylation inhibition; P61081+Q13564; TR-FRET cullin neddylation, biochemical; inhibition, % at 25 µM; 360,000 tested, 0.58% active; in the data active = inhibition above about 36%
DAGLB inhibitor: blocks human DAGLB lipase activity. HEK293T DAGLB membrane lysate, EnzChek fluorogenic substrate. inhibition, % at 5.17 µM. 340,000 tested, 0.059% active. AID 504411; in the data active = inhibition above about 34%;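 note: 0% = enzyme with vehicle and 100% = wells lacking enzyme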
HGIII-sPLA2 inh: Blocks human group III sPLA2 activity. QFRET BODIPY PC-A2 liposome hydrolysis, fluorescence. inhibition, % at 12.2 µM. 370,000 tested, 0.56% active;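 active = inhibition above mean plus 3 SD of compounds lying within the high and low control bounds, cut at about 19% in these data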;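 note: 0% = median of test compound wells and 100% = no enzyme DMSO wells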
Target sequence (Q9NZ20 whole entry, looked up): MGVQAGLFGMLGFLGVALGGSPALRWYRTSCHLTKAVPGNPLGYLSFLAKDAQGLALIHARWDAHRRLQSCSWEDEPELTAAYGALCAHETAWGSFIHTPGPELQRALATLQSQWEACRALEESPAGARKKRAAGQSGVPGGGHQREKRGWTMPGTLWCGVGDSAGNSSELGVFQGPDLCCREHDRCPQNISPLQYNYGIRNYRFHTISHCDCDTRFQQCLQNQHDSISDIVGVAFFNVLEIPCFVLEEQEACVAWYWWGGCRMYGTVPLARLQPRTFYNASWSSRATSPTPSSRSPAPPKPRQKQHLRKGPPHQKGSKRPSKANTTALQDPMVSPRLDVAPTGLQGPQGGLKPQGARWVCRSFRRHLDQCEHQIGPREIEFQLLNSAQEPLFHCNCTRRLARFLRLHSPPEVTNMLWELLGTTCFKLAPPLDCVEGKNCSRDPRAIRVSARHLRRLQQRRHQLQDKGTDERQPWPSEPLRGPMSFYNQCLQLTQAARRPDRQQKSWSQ
NadD inh: inhibitors of Staphylococcus aureus NadD. purified NadD enzyme, colorimetric absorbance read-out. inhibition, % at 20 µM. 360,000 tested, 0.78% active; in the data active = inhibition above about 26%
The depositor's hits bear a star; x = no result shown. The list is not random: actives were taken first. Their share in the collection is about 2%.

SMILES	ARNT TACC3 PPI	Neddyl block	DAGLB inhibitor	HGIII-sPLA2 inh	NadD inh
Cc1cc(C(=O)COC(=O)c2cc(O)c3ccccc3c2O)c(C)n1CC1CCCO1 (configuration not stated)	11.7	-9.8	5.0	x	35.9*
O=c1[nH]c(Nc2ccccc2Cl)cc2ccccc12	37.2*	-7.8	-0.2	-3.1	1.5
CCn1nc(C(=O)NNS(=O)(=O)c2ccc(C)cc2)c2ccccc2c1=O	67.7*	3.4	-2.4	-12.2	2.3
COC(=O)/C(=C/Nc1ccc(O)cc1)[N+](=O)[O-]	23.7*	-17.4	-0.3	-1.9	-1.4
COc1ccc(S(=O)(=O)Nc2ccc3c(c2)C(=O)N([C@@H](C)CO)C[C@H](C)[C@@H](CN(C)C(=O)C2CCCCC2)OCCCC[C@@H](C)O3)cc1	1.4	x	x	x	x
COc1ccccc1Cc1c(-c2ccc(C)cc2)nc2c3ccccc3ccn12	x	x	x	5.7	x
O=C(N/N=C/c1ccccc1O)C(=O)N1CCCCCC1	67.0*	17.5	1.6	-8.9	-3.4
COc1ccc2oc(C(=O)OCC(=O)NC3CCCC3)c(C)c2c1	-0.9	x	-5.0	-2.7	-6.0
c1ccn(CCc2ccncc2)c1	-7.4	-7.2	0.7	2.5	1.2
C[C@H]1CN([C@@H](C)CO)C(=O)c2cccc(NS(=O)(=O)c3ccc(Cl)cc3)c2O[C@H]1CN(C)Cc1ccc(C(F)(F)F)cc1	-1.6	x	x	x	x
COc1ccc(NC(=O)CCCN2C(=O)C(c3ccccc3)Oc3cccnc32)cc1OC (configuration not stated)	-24.2	4.9	-0.7	-3.0	-2.8
CO[C@H]1CN(C)C(=O)c2ccc(NC(=O)C3CC3)cc2OC[C@@H](C)N(Cc2cccc(F)c2)C[C@@H]1C	1.3	x	x	x	x
C[C@@H]1CCCCO[C@@H](CN(C)S(=O)(=O)c2cn(C)cn2)[C@H](C)CN([C@H](C)CO)C(=O)c2cc(NS(=O)(=O)c3ccc(F)cc3)ccc2O1	-2.5	x	x	x	x
CCc1ccc(/C=C2/SC(=S)N(CCC(=O)Nc3ccc(C(=O)O)cc3)C2=O)cc1	-4.6	-16.5	-0.7	-5.0	39.8*
CCN(CC)c1ccc(/C=N/NC(=O)C(O)c2ccccc2)cc1 (configuration not stated)	-1.4	54.7*	-0.1	2.1	-1.0
S=C(NCCN1CCOCC1)N/N=C/c1ccccc1	-0.8	-14.0	-0.2	5.4	8.2
COc1cc(NC(=O)N[C@@H](Cc2c[nH]c3ccccc23)C(=O)O)c(C(=O)O)cc1OC	-6.2	45.5*	1.6	-7.8	-11.3
CCc1cc(=O)oc2cc(C)c(CN3CCCC3)c(O)c12	-2.1	14.4	4.6	-0.3	17.2
O=c1cc[nH]c2c1ccc1cccnc12	60.7*	-17.0	-2.8	0.8	-2.4
COc1ccc(-c2cccc(C3CC=CC4C3C(=O)N(Cc3ccccc3)C4c3ccc(C(F)(F)F)cc3)c2)cc1 (configuration not stated)	4.8	-24.3	-12.0	3.2	10.3
O=Nc1c(O)[nH]c2ccc(Cl)c(Cl)c12	59.3*	-14.2	-10.8	-76.7	0.4
COc1ccc(N2C(=O)c3ccccc3NC23CCC(C)CC3)cc1 (configuration not stated)	-1.7	44.6*	1.6	4.9	-3.4
Cn1cnc(S(=O)(=O)N2CCCCN3[C@@H](CO)[C@@H](c4ccc(C#CC5CC5)cc4)[C@@H]3C2)c1	0.2	x	x	x	x
O=C(NC(=S)NCCN1CCOCC1)c1ccc(F)cc1	-1.9	2.6	2.7	10.8	3.4
c1cnc2c(SCc3ccc(-c4nnco4)cc3)cccc2c1	59.5*	27.6	-4.2	-0.9	10.0
SMILES	ARNT TACC3 PPI	Neddyl block	DAGLB inhibitor	HGIII-sPLA2 inh	NadD inh
C[C@H](CO)N1C[C@H](C)[C@H](CN(C)C(=O)Nc2ccc3c(c2)OCO3)Oc2ccc(NC(=O)Cn3cnnn3)cc2CC1=O	-12.6	x	x	x	x
CC1=NN(c2cc(Cl)c(S(=O)(=O)O)cc2Cl)C(=O)C1	30.0*	6.6	-4.9	-1.5	0.5
COc1cccc(C=NNC(=O)c2ccncc2)c1O	68.9*	-12.5	2.5	-5.1	1.6
CCOC(=O)Cc1cc(=O)n2[nH]c(C)c(-c3ccc(Cl)cc3)c2n1	10.5	x	6.9	-19.9	7.5
CCOCCOc1cc(NCc2ccccc2)c2ncn(C(C)C)c2c1	19.5*	-13.8	-0.8	-4.1	-0.9
CCCNC(=O)c1ccccc1NC(=O)c1ccc2c(=O)n3c(nc2c1)CCC3	-4.7	46.2*	-0.4	3.1	-5.4
COc1ccc(CCNC(=O)Nc2nc(C(N)CCc3ccccc3)cs2)cc1OC (configuration not stated)	x	0.9	x	5.1	3.6
CC(C)n1ncc2c(C(=O)NCC(=O)Nc3ccccc3Br)cc(C3CC3)nc21	-3.6	40.4*	-1.0	x	-0.8
COc1cccc(-c2nc(N3CCCCC3)c3ccccc3n2)c1O	16.7	0.3	-5.0	-2.1	0.5
CN=c1scc(-c2ccccc2F)n1/N=C/c1ccc(O)c(O)c1O	52.8*	-18.7	7.2	18.6	23.4
C[C@H](CO)N1C[C@H](C)[C@H](CN(C)S(=O)(=O)c2cccs2)OCCCC[C@H](C)Oc2ccc(NC(=O)Nc3ccccc3)cc2C1=O	-7.7	x	x	x	x
Cc1cc(C)c2c3c(sc2n1)C(c1cccc(F)c1)C(C#N)=C(N)O3 (configuration not stated)	4.1	52.8*	-4.2	6.3	5.3
COc1cc(/C=C2\C(=N)N3N=C(S(C)(=O)=O)SC3=NC2=O)ccc1OCCOc1ccc(C)cc1	-3.8	8.1	-3.0	-6.6	33.4*
O=C(C[C@H]1C[C@H]2c3cc(NC(=O)Nc4ccccc4F)ccc3O[C@H]2[C@H](CO)O1)NCC1CC1	5.8	x	x	x	x
COCC#Cc1cnc2c(c1)C(=O)N([C@@H](C)CO)C[C@@H](C)[C@@H](CN(C)C(=O)CN1CCOCC1)O2	-5.0	x	x	x	x
CC1(C)CSC(=S)N1S(=O)(=O)c1ccccc1	64.3*	6.1	-3.0	2.1	-1.0
COc1ccc(C2c3ccc(O)cc3Oc3ncn4nc(-c5ccccn5)nc4c32)cc1OC (configuration not stated)	59.0*	15.9	0.9	-31.5	11.1
Cc1c(/C=C(\CC(=O)O)c2nc3ccccc3s2)cc(C#N)n1C	-2.8	42.8*	-0.2	-0.4	0.3
Nc1ccc(Cn2ccc3c4c(N)nc(N)nc4ccc32)cc1	-5.1	21.2	-2.1	21.9*	5.8
COc1cc([N+](=O)[O-])cc(/C=N/NC(=O)c2cccnc2)c1O	72.9*	-44.7	2.8	-1.3	-5.3
COc1ccc(CC(=O)Nc2nccs2)cc1OC	2.3	9.2	3.7	-2.1	4.7
O=C(NCC1CC1)[C@@H]1[C@@H](CO)[C@@H]2Cn3c(ccc(/C=C/c4ccccc4)c3=O)[C@H]1N2C(=O)C1CCC1	-18.7	x	x	x	x
COc1ccc(Cc2c(-c3ccccc3)nc3ccc(Cl)cn23)c(C)c1	x	7.1	x	-5.8	8.3
CN(C)C(=O)C[C@H]1CC[C@H](NC(=O)Nc2cccc(F)c2)[C@@H](CO)O1	3.9	x	x	x	x
COc1ccc(CC(=O)Nc2ncc([N+](=O)[O-])s2)cc1OC	17.6*	-0.1	-0.5	-2.2	1.2
CC(=O)Nc1cccc(NC(=O)CSc2nn3c(=O)c(C)nnc3s2)c1	66.8*	-2.5	-3.1	2.4	7.1
CC(C)c1c(C#N)c(N)nc(SCC(=O)c2cc3ccccc3oc2=O)c1C#N	-16.8	-33.3	-0.5	-4.5	17.0

Bioassay records as filed in PubChem.
